About 79,000 compounds went through this panel and 15% of them were active in at least one assay; those are over-represented in the sample as a whole. A number with no mark means an inactive call. Activity calls are given as the source filed them. Rule as the data show it: active = growth inhibition above about 70%; inactive = the rest.
Legend:
[1] = NCI Yeast Anticancer Drug Screen. Data for the rad50 strain (AID 155);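 also: 0% = growth of vehicle-only cultures of the same strain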; settings: S. cerevisiae rad50 strain growth inhibition, stronger effect = higher value
How it was run: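 Readout: growth inhibition relative to vehicle-treated cultures. Compound exposure was carried out in a genetically defined yeast strain deficient in DNA damage repair.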

[2] = NCI Yeast Anticancer Drug Screen. Data for the mec2-1 strain (AID 157); settings: S. cerevisiae mec2-1 strain, stronger effect = higher value
How it was run: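 Mutant yeast (mec2-1) grown with compound; growth inhibition relative to vehicle control reported.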

[3] = NCI Yeast Anticancer Drug Screen. Data for the sgs1 mgt1 strain (AID 161);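 also: 0% = growth of cultures given vehicle only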; settings: S. cerevisiae sgs1 mgt1 strain, stronger effect = higher value
How it was run: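 Yeast cells carrying a defined DNA-repair defect were exposed to test compounds. Growth inhibition was measured relative to vehicle-treated controls.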

[4] = NCI Yeast Anticancer Drug Screen. Data for the cln2 rad14 strain (AID 165);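 also: 0% = growth equal to vehicle treated cultures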; settings: S. cerevisiae cln2 rad14 strain, stronger effect = higher value
How it was run: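 Readout is yeast growth inhibition versus vehicle-treated controls, using a strain with cln2 and rad14 alterations exposed to compound.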

[5] = NCI Yeast Anticancer Drug Screen. Data for the bub3 strain (AID 167); settings: S. cerevisiae bub3 mutant strain, stronger effect = higher value
How it was run: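 Readout: yeast growth inhibition, expressed relative to vehicle-only wells. The test organism is a mutant strain from a panel with lesions in DNA repair or checkpoint genes.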

[6] = NCI Yeast Anticancer Drug Screen. Data for the mlh1 rad18 strain (AID 175); settings: S. cerevisiae mlh1 rad18 strain growth inhibition, stronger effect = higher value
How it was run: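 Genetically defined yeast (DNA repair-deficient) exposed to compounds; growth inhibition determined relative to vehicle.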

[7] = at 5.0 µM (retest, dose inferred, filed as 0.5)
[8] = at 50.0 µM (retest, dose inferred, filed as 5.0)

Compound | growth inhibition [1, 7] | growth inhibition [1, 8] | growth inhibition ([1]; at 50.0 µM) | growth inhibition [2, 7] [%] | growth inhibition [2, 8] | growth inhibition ([2]; at 50.0 µM) | growth inhibition [3, 7] [%] | growth inhibition [3, 8] | growth inhibition ([3]; at 50.0 µM) | growth inhibition [4, 7] [%] | growth inhibition [4, 8] | growth inhibition ([4]; at 50.0 µM) | growth inhibition [5, 7] [%] | growth inhibition [5, 8] | growth inhibition ([5]; at 50.0 µM) | growth inhibition [6, 7] | growth inhibition [6, 8] | growth inhibition ([6]; at 50.0 µM)
CCCCCCCCCCCC(=O)OCCOC(=O)CCCCCCCCCCC | -8% | -5% | -5.95% | -1 | -12% | -11.3% | -22 | -7% | -20.6% | 1 | -5% | -4% | 2 | -12% | -3.35% | 3% | -6% | 7.4%
O=[N+]([O-])c1ccc(CSSCc2ccc([N+](=O)[O-])cc2)cc1 | 5% | 18% | 18.5% | 9 | 39% | 16.7% | 21 | 49% | 41.5% | -3 | 36% | -18.2% | 26 | 66% | 72.5% (active) | 10% | 49% | 28%
N#Cc1c(-c2ccc(Cl)c(Cl)c2)c(-c2ccc(Cl)c(Cl)c2)nn(CCO)c1=O | 73% (active) | 96% (active) | 97.8% (active) | 44 | 98% (active) | 97.6% (active) | 50 | 97% (active) | 97.5% (active) | 39 | 95% (active) | 96.8% (active) | 43 | 97% (active) | 96.3% (active) | 72% (active) | 96% (active) | 97.5% (active)
CCCC(=O)Oc1ccc(-c2ccc(Br)cc2)cc1 | 4% | 93% (active) | 92.8% (active) | 11 | 93% (active) | 93.6% (active) | 3 | 88% (active) | 88.8% (active) | -6 | 93% (active) | 90.2% (active) | 39 | 95% (active) | 89.8% (active) | -7% | 94% (active) | 95.8% (active)

— PubChem BioAssay (NCI)
